# From PubChem BioAssay
# Only a sample is shown.
# aSyn 5UTR act: Activators via SNCA 5'UTR binding, MLPCN | alpha-synuclein 5'UTR reporter, activators screen | activity score, % (tested at 7.5 µM), hits read low | AID 1814, 2009 | hit rate 7.1% among 300,000; in the data active = activity score below about -60%
# Starred values were filed as active, the others as inactive.
SMILES,aSyn 5UTR act
CC(C)/C=N/Nc1nc(-c2ccc(Br)cc2)cs1,-141.3*
CCN(CC)c1ccc(CNc2ccc(Br)cn2)cc1,-102.7*
COc1cc(/C=C(\C#N)C(=O)Nc2cccc(C(=O)O)c2)ccc1OCc1ccc(F)cc1,-90.2*
O=C(Nc1ccccc1F)c1coc(=O)c(Br)c1,-62.0*
O=C(NCCc1cnn(-c2ccccc2)c1)c1cc(COc2c(F)cccc2F)on1,-79.6*
N/C(=N\OC(=O)CCC1CCCC1)c1ccccc1,-126.2*
Oc1ccccc1-c1nnc(SCCN2CCOCC2)n1Cc1ccccc1,80.7
CCNC(=S)N=Nc1c(O)[nH]c2ccc(C(C)C)cc12,63.2
CC(Sc1nnc(-c2cccnc2)n1-c1ccccc1)C(=O)NCc1ccc2c(c1)OCO2 (stereo unspecified),-71.5*
Cc1cccc(NC(=O)c2cc3cc([N+](=O)[O-])ccc3s2)n1,-85.0*
COCC(C)NC(=O)c1noc2c1CCc1cc(OC)ccc1-2 (stereo unspecified),-132.7*
O=[N+]([O-])c1cccc(N/N=C/c2cccc3ccccc23)c1,-91.2*
CCCC(=O)Nc1nnc(/C=C/c2ccc(OC)cc2)s1,-106.6*
CC(C)(C)c1ccc(C(=O)Nc2cccc(-n3cnnn3)c2)cc1,-84.8*
Cc1[nH]n(-c2ccccc2)c(=O)c1N=Nc1cccc(Cl)c1,-202.1*
COc1ccc(NS(=O)(=O)c2cc(C)ccc2C)cc1,-67.4*
COc1ccc(N(Cc2cc3cc(OC)ccc3[nH]c2=O)S(=O)(=O)c2ccc(NC(C)=O)cc2)cc1,93.3
OCCCCCN=c1cc(-c2ccccc2)oc2ccc(Cl)cc12,-746.8*
O=C1C[C@H]2[C@H](CO)[C@@H](OC(=O)c3ccc(-c4ccccc4)cc3)C[C@H]2O1,-87.0*
CN(C)Cc1c(C(=O)N/N=C/c2ccc(OCc3c(F)cccc3Cl)cc2)nnn1-c1nonc1N,-76.0*
COc1ccc(-c2cn3c(C)c(C(=O)Nc4cccc(NC(C)=O)c4)sc3n2)cc1,-99.6*
Cc1ccc2[nH]c(C(=O)N3CCCCC3)cc2c1,-97.6*
Cn1cc(C(=O)c2ccc(Cl)cc2Cl)cc1C(=O)N/N=C(\N)COc1ccc(Cl)cc1Cl,64.9
O=C(C1CC1)N1CCN(c2nc3ccccc3s2)CC1,-84.1*
COc1cc(OC)c(NC(=O)c2cccc(F)c2)cc1Cl,-63.9*
SMILES,aSyn 5UTR act
O=C(NC(=S)Nc1ccc2cn[nH]c2c1)c1ccccc1,-173.1*
Fc1ccc(CSc2nc3ccccc3[nH]2)cc1,-155.2*
Cc1ccc(NC(=S)N=Nc2c(O)n(C)c3ccc(S(=O)(=O)N4CCOCC4)cc23)cc1C,76.9
COc1ccc(/C=C/c2nc(-c3ccccc3O)n[nH]2)cc1,-74.4*
Cc1csc(NC(=O)COc2ccc3c(C)cc(=O)oc3c2)n1,-62.4*
O=C(NCC(c1cccs1)N1CCOCC1)c1ccc(Br)o1 (stereo unspecified),-70.5*
Cc1ccc(-n2nnnc2SCC(=O)NC(=O)Nc2ccc3c(c2)OCCO3)cc1,-160.1*
COc1cccc(CCc2nc3ccccc3c(=O)n2N)c1,-67.9*
CCOc1ccccc1C(=O)Nc1nnc(CC)s1,-93.0*
COc1ccc(OCc2cc(C(=O)N3CCOCC3)no2)c(Cl)c1,-81.8*
CCCCC1(C)Nc2ccccc2-c2nc3ccccc3n21 (stereo unspecified),-146.4*
COC(=O)C1=C(NC(=O)c2ccc(C)c(C)c2)CCS1,-76.3*
Nc1c(C(=O)Nc2ccccc2F)sc2nc(-c3ccco3)ccc12,-118.4*
COc1ccc2cc3cc(C(=O)NC(C)C)oc3nc2c1,-142.0*
COc1cc2c(C)nc3c(cnn3-c3ccccc3)c2cc1OC,-240.5*
CCn1c(COc2ccc(OC)cc2)nc2ccccc21,-94.4*
O=C(Nc1cccc2nsnc12)c1cccs1,-143.2*
c1ccc2oc(SCc3cn4ccccc4n3)nc2c1,-111.4*
CCCCCCn1c2c(c(=N)c3c1CCC3)CCC2,67.3
C=Cc1cccc(NC(=O)COc2ccccc2)c1,-106.9*
C(=C\c1ccccn1)/c1ccccn1,-115.2*
CCOC(=O)c1cc(-c2ccc(OC)cc2)n[nH]1,-72.8*
Clc1ccc(/C=N/N2CCCCC2)cc1,-102.6*
CCOc1ccc(C(=O)CSc2nnc3ccccn23)cc1,-153.9*
Oc1ccccc1-c1csc(-c2ccccc2)n1,-121.7*
SMILES,aSyn 5UTR act
COc1ccc(Nc2ncnc3sccc23)cc1,-97.6*
COc1cccc(C(=O)Nc2nc3c(c(=O)[nH]2)CCCC3)c1,-96.7*
O=C(Nc1nc(-c2cccs2)cs1)c1ccc(Cl)s1,-146.5*
O=C(CSc1n[nH]c(-c2ccccn2)n1)Nc1cccc(Cl)c1,86.4
CCOC(=O)C(C)Oc1cccc2c(=O)n(CC(=O)NCc3ccco3)ccc12 (stereo unspecified),73.0
Cc1cccc(Oc2cc([N+](=O)[O-])cc3c2C(=O)Nc2ccccc2O3)c1,-68.0*
CCN(CC)S(=O)(=O)c1ccc(N/N=C(\C)c2ccc(OC)cc2O)nc1,78.2
O=C(CCN1C(=O)S/C(=C\C=C\c2ccccc2)C1=O)Nc1ccc(O)cc1,-203.7*
Cc1nc(NC(=O)C(C)Oc2cccc(Cl)c2)sc1C(=O)N(C)C (stereo unspecified),-65.0*
CCCCCC(=O)N/N=C(\C)c1ccccn1,66.6
CCn1c2ccccc2c2cc(NC(=O)N3CCOCC3)ccc21,-83.9*
Cc1ccc(C(=O)N/N=C/c2cn(Cc3ccccc3)c3ccccc23)cn1,64.3
Cc1cc(C)n2nc(C(=O)NNC(=O)c3ccc(Cl)cc3)nc2n1,-75.7*
Nc1nonc1-n1nnc(C(=O)N/N=C/c2ccc(OCc3ccccc3F)cc2)c1CN1CCCCC1,-111.3*
N#Cc1nc(-c2ccc(F)cc2)oc1NCCCn1ccnc1,-90.0*
CCNc1nnc(CSc2nc3ccccc3s2)s1,-70.8*
Cc1cccc(/C=C\c2nc3ccccc3c(=O)[nH]2)c1,-73.8*
C=CCNCCCCOc1ccc(OCc2ccccc2)cc1,-79.8*
Cc1noc(N)c1C(=O)Nc1ccc(C(C)(C)C)cc1,-106.2*
CC(=O)Nc1ccc(SCC(=O)Nc2sccc2C#N)cc1,-111.1*
CCCOc1ccc(/C=N/Nc2ccccn2)cc1OC,-176.9*
COC(=O)c1[nH]c2ccc(F)cc2c1NS(=O)(=O)c1ccc(OC)cc1,99.5
O=C(Nc1ccc2c(c1)OCO2)N1CCN(c2ccccc2Cl)CC1,-187.4*
CCOc1cc(/C=N/O)ccc1OCc1ccc(C)cc1,-68.0*
CCCc1cc(C(=O)NCCc2ccccc2)no1,-91.2*
SMILES,aSyn 5UTR act
Cc1ccc(N(C)/N=C/c2ccc(Cl)cc2Cl)nn1,-92.1*
COc1ccc(C(=O)Nc2cccc(-c3ccc(N4CCOCC4)nn3)c2)cc1,-69.3*
CCOc1cc(/C=C\[N+](=O)[O-])ccc1OCC(=O)Nc1ccccc1C,-79.8*
CCOC(=O)C(C)/C(C)=N/NC(=O)c1cc2ccccc2cc1O (stereo unspecified),61.6
Cc1nc(NC(=O)c2ccccc2)sc1-c1csc(Nc2ccc(Cl)cc2Cl)n1,-83.6*
c1ccc(-c2csc(Nc3ncccn3)n2)cc1,-65.6*
CC(=O)c1ccc(N(C(=O)Cn2nnc3ccccc32)C(C(=O)NCc2ccccc2)c2ccccn2)cc1 (stereo unspecified),-105.8*
COc1ccc(CNC(=O)Cn2cccc2C(=O)c2ccccc2C)cc1,-101.3*
Cc1nc2sc(-c3ccccc3)cc2c(=O)n1-n1cccc1,-189.4*
O=C(Nc1ccc(NC(=O)C2CC2)nc1)c1cccs1,-95.7*
O=C(N/N=C/c1ccccc1O)NC12CC3CC(CC(C3)C1)C2,-167.5*
